# Source: ChEMBL document CHEMBL4513216, “Probing the Open Global Health Chemical Diversity Library for Multistage-Active Starting Points for Next-Generation Antimalarials” (ACS Infect Dis, 2020)
# The campaign covered roughly 69,000 compounds. About 8,600 (12%) showed an effect of 50% or more. The list comes from a sample in which strong results are over-represented; it also holds similar structures and randomly drawn compounds.
# System: Plasmodium berghei
# Assay: Screen against P. berghei liver stage (PbLuc), transformed with Luciferase, at 10uM
# Assay type: functional, HepG2
# Conditions: tested at 10 uM
row,Compound,INHIBITION [%]
1,Cc1cnc(N2CCC3(CCCN3C(=O)c3ccco3)CC2)nc1,60.5
2,Cc1cnn(CCNCc2ccc(S(C)(=O)=O)cc2)c1,-13.1
3,Cc1occc1C(=O)NCC(=O)NCCCOc1ccc(F)cc1,54.5
4,Cn1cc(-c2ncc3c(c2C(=O)O)CCN(CC2CCOC2)C3)cn1 (stereo unspecified),17.7
5,O=C(Nc1ccccc1OCCc1ccccn1)N1CCOCC1,-98.1
6,CS(=O)(=O)c1cccc(C(N)c2ccc(F)cc2)c1 (stereo unspecified),-9.76
7,Cc1ccc(CNc2nc(O)cc(C3CC(=O)N(C)C3)n2)cc1 (stereo unspecified),-16.5
8,CNC(=O)N1CC[C@@H]2CN(Cc3cccc(Cl)c3)S(=O)(=O)[C@@H]2CC1,-2.17
9,CC(C)c1ccc(CNC(C)c2ccc(S(=O)(=O)N(C)C)cc2)cc1 (stereo unspecified),52.3
10,CC(C)n1ncc2c1NC(=O)CC21C(=O)Nc2cc(Cl)cc(Cl)c21 (stereo unspecified),89.6
11,O=C(CN1CCCCC1)N1CCC(c2cc(=O)n3c(n2)CCCCC3)C1 (stereo unspecified),-15.3
12,CS(=O)(=O)NC1CCCN(C(=O)NCc2cccc(F)c2)C1 (stereo unspecified),29.4
13,CCCN1CCC(NC(=O)c2csc(C)c2-c2ccccc2)CC1,81.5
14,CNC(C(=O)OC)c1cc(F)ccc1F (stereo unspecified),-0.219
15,CC(C)CCC(=O)N1CCN(C(C)c2nnc(CC(C)C)o2)CC1 (stereo unspecified),13.8
16,Cc1ccc(CN2CCN(c3ncccc3C(N)=O)CC2CCO)cc1 (stereo unspecified),36.5
17,CC(C)(C)OC(=O)N1CCC(C(=O)NCc2ccccc2)C1 (stereo unspecified),-10.3
18,N#Cc1ccc(CNCCc2cc(F)cc3c2OCOC3)cc1,28.8
19,CC(C)CNC(=O)CN(C)S(C)(=O)=O,40.7
20,COCCc1noc(CN(C)c2nc(C)nc(C)c2C)n1,47.6
21,CC(C)c1ccc(OCCNC(=O)CN2CCN(C)CC2C)cc1 (stereo unspecified),32.7
22,CCC(C)N(Cc1c[nH]c(C)n1)Cc1ccccc1Cl (stereo unspecified),41

row,Compound,INHIBITION [%]
1,COc1ncccc1C(=O)N1CCc2c(ncnc2N2CCOCC2)C1,-102
2,Cc1cc2cc(CNC3CCN(S(C)(=O)=O)CC3)oc2cc1C,49.6
3,CN(C)C(=O)CCS(=O)(=O)Cc1cc(Cl)c2c(c1)OCO2,44.3
4,Brc1ccc2[nH]c3c(c2c1)CCCC3c1nn[nH]n1 (stereo unspecified),0.0996
5,O=C1CCNc2cc3c(cc2CN1CC1CC1)OCO3,13.1
6,COc1ccc(CN2CCn3c(CNS(C)(=O)=O)nnc3C2)cc1,13.1
7,CC1CCN(C(=O)Cn2nc(Br)nc2Br)CC1,-12.7
8,CC(NCc1cccc(COC2CCCC2)c1)c1cnn(C)c1 (stereo unspecified),-0.448
9,c1ccc(CNC2CCc3ncnn3C2)nc1 (stereo unspecified),-0.847
10,O=C1COc2ccc(Cl)cc2CN1CC1CC1,-8.66
11,Cc1nc(CCCNC(=O)c2c(F)cc(F)cc2F)n[nH]1,33.7
12,O=C1CSC(c2ccc(F)c(Cl)c2)c2c(n(C3CCOCC3)[nH]c2=O)N1 (stereo unspecified),72.8
13,Cn1cc(C(=O)N(Cc2ccco2)Cc2cccs2)ccc1=O,34
14,Cc1ccc(CN2CCc3onc(COc4cccnc4)c3C2)s1,27.6
15,Cc1ccccc1NS(=O)(=O)c1ccc(C(=O)O)cc1F,10.5
16,CCNC(=O)Cc1n[nH]c(-c2cncc(Br)c2)n1,39.3
17,COc1ccc(-n2ccc(C(=O)NCCN3CCCCC3C)n2)cc1 (stereo unspecified),44.8
18,Cc1noc(C)c1CNCC1COCc2c(-c3ccoc3)nnn2C1 (stereo unspecified),-16.9
19,CCO[C@@H]1CC[C@H]2[C@H]1OCCN2S(=O)(=O)C1CC1,2.59
20,Cc1noc(CN2CC=C(c3cnn(C4CCS(=O)(=O)C4)c3)CC2)n1 (stereo unspecified),1.98
21,CSc1nc2cc(C)n(CC(=O)NC(C)C)c2c(=O)n1CC(C)C,43.9
22,COc1cccc(F)c1CN1CCC(c2nc(C)cc(C)n2)C1 (stereo unspecified),43.45

row,Compound,INHIBITION [%]
1,CC[C@@]1(O)CCN(C(=O)c2ccc(-n3cnnc3)cc2)C[C@H]1O,20.6
2,O=C(NC1CC1)c1cc2c(nc1O)CC(c1cccs1)CC2=O (stereo unspecified),75.2
3,O=C(NCC(F)F)c1cnc(C2CCCN2)cn1 (stereo unspecified),61.05
4,N#CC1(C(=O)N2CCCN(c3nccs3)CC2)CCCCC1,11.45
5,Cn1ccnc1CN1CCC2(CC1)COCCN(S(C)(=O)=O)C2,36.5
6,CNC(=O)[C@@H](c1ccccc1F)N1CCC[C@H]1C(=O)NC1CCOCC1,-27.5
7,CSc1ncc(C(=O)N2C[C@@H]3CC[C@H]2CN(Cc2ccccc2)C3)cn1,-9.76
8,Cc1ccc(CN2C[C@@H]3C[C@H](C(=O)NCC4CC4)N(C)[C@@H]3C2)o1,16.1
9,Cn1ccnc1CN1CCOC(Cc2ccccc2)C1 (stereo unspecified),0.696
10,CCN(Cc1cccc2c1OCO2)C(=O)C(C)c1cccnc1 (stereo unspecified),40.9
11,Cc1cc(N2CCC(CO)(CC3CCCCO3)CC2)nc2ccccc12 (stereo unspecified),53
12,c1ccc(CN2CC[C@@H]3O[C@@H](COCC4CCOCC4)CC[C@@H]32)nc1,22.7
13,Cc1ccc(CN2C[C@H](N3CCOCC3)[C@@H]3OCCC[C@@H]32)o1,-22.1
14,CS(=O)(=O)N[C@@H]1CN(Cc2ccc3ccccc3c2)C[C@H]1O,-6.88
15,Cn1nnc2c1C(COCc1ccccn1)CN(C(=O)c1cccs1)C2 (stereo unspecified),31.8
16,Cc1ccc(-c2cc(CNC(=O)NC3CCCCNC3=O)on2)cc1 (stereo unspecified),-22.1
17,CC(=O)Nc1ncc(S(=O)(=O)Nc2ccc3c(c2)OCCO3)s1,81.4
18,Cc1nc(C)n(CC2CCCN(CCC(=O)NC3CCCC3)C2)n1 (stereo unspecified),-8.11
19,CC(C)C(C)N(Cc1ccccn1)Cc1ccco1 (stereo unspecified),16.3
20,c1cc(-c2noc(CN3CCn4c(nnc4C4CC4)C3)n2)cs1,-14.65
21,CS(=O)(=O)NCC1CCCN(C(=O)c2ccc(F)c(F)c2)C1 (stereo unspecified),53
22,CCCN(CC)C(=O)c1cc(Cn2c(C)nc3ccccc32)[nH]n1,75.7
